HP1b chromo inh – HP1-beta chromodomain-methylated histone interaction inhibition | P83916 | AlphaScreen HP1-beta / biotin-H3K9me3 peptide binding | Potency, µM (top dose mostly 114 µM), without a hit: top-dose activity change, negative = inhibition, usual class: inhibitors | hit rate 0.56% among 390,000 | AID 540317; also: potency is read from the fitted curve at half-maximal effect; nearly all actives have a fitted effect of over 70% in size
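Compound inhibition of the preformed complex between 50 nM HP1-beta and 50 nM biotinylated H3K9me3 peptide was read by AlphaScreen. Buffer was PBS pH 7.4 with 0.01% Tween-20. Incubations ran 30 min at room temperature, with 10 ug/mL donor/acceptor beads.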
JMJD2A Tudor – blocks the human JMJD2A Tudor domain. O75164. AlphaScreen JMJD2A-Tudor / H3K4me3 peptide binding. Potency, µM (titrated, usually from 114 µM), inactives show at the highest dose activity change, negative = inhibition, most hits filed as inhibitors. hit rate 4.4% among 390,000. AID 504339; also: potency is read from the fitted curve at half-maximal effect; % is scaled to controls: 0 for no effect and ±100 for the full control effect; nearly all actives have a fitted effect of over 50% in size
BAZ2B block – inhibitors of human BAZ2B bromodomain; AlphaScreen BAZ2B-H3K14Ac peptide displacement; Potency, µM (titrated, usually from 114 µM), for inactives: at the highest dose activity change, negative = inhibition, usual class: inhibitors; hit rate 4.4% among 360,000; AID 504333; also: potency is read from the fitted curve at half-maximal effect; % is scaled to controls: 0 for no effect and ±100 for the full control effect; nearly all actives have a fitted effect of over 60% in size
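In this displacement format the biotinylated H3(5-23) peptide acetylated at Lys14 serves as ligand at 50 nM, with BAZ2B at 50 nM in PBS pH 7.4 containing 0.01% Tween-20. Donor and acceptor beads are 10 ug/mL final.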
PI5P4Ka inh – inhibitors of human PI5P4K alpha; P48426; AID 652105; max response, %; hit rate 1.2% among 330,000; PI5P4Kalpha enzyme, ADP-Glo luminescence, 60 min; active compounds read low; active = max response of -50% or lower; inconclusive = between -30% and -50%; inactive = -30% or higher; also: value at the top dose of about 77 µM; % is scaled to controls: 0 for no effect and ±100 for the full control effect
Target sequence (P48426 whole entry, looked up): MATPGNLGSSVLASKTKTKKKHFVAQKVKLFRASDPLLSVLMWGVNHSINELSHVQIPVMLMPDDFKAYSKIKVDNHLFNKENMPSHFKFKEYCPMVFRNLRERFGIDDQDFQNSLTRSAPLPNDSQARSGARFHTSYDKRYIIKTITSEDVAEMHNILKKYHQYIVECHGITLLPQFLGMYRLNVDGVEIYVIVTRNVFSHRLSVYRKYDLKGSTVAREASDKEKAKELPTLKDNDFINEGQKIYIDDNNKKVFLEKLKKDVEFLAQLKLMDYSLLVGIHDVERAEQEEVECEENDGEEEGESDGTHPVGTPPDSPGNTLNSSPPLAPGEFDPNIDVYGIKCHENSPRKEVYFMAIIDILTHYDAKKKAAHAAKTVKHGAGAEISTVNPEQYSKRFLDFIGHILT
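ADP-Glo luminescence end-point read after a 60 min room-temperature kinase reaction of PI5P4Kalpha plus substrate, initiated with ATP at 5 microM final. Buffer: 0.038 M HEPES pH 7.4, EGTA, 0.1% CHAPS, 5% DMSO.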
KDM4E inh – inhibitors of human JMJD2E histone demethylase; B2RXH2; JMJD2E catalytic domain, FDH-coupled NADH fluorescence (FDH is formaldehyde dehydrogenase); hit rate 1.6% among 230,000; Potency, µM (titrated, usually from 57.1 µM), for the others: top-dose activity change, negative = inhibition, usual class: inhibitors; active = well fitted inhibition curve with a large enough effect, not every such curve was filed as active; inconclusive = small, poorly fitted or top-dose-only effect, or another doubt; inactive = no such curve, though single readings can be large or run the other way;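 also: potency is read from the fitted curve at half-maximal effect; 0% = wells with enzyme and -100% = buffer wells without enzyme; nearly all actives have a fitted effect of over 50% in size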
Target sequence (B2RXH2 1-337 limits assumed): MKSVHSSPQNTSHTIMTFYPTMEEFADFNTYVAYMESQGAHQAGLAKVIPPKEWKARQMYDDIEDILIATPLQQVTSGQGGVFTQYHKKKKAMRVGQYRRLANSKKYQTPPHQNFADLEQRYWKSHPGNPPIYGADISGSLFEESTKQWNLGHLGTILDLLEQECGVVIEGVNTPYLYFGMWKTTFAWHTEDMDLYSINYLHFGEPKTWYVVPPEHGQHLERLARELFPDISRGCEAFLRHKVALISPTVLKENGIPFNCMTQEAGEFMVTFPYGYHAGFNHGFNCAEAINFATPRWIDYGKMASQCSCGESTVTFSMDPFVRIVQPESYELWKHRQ
L3MBTL1 block – inhibitors of human L3MBTL1; hit rate 0.66% among 230,000; Potency, µM (highest dose often 57.1 µM), for inactives: at the highest dose activity, negative = inhibition, most hits filed as inhibitors; AlphaScreen L3MBTL1–H3K9me1 peptide binding; AID 485360; also: potency is read from the fitted curve at half-maximal effect; % is scaled to controls: 0 for no effect and ±100 for the full control effect; nearly all actives have a fitted effect of over 60% in size
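First, the protein-peptide complex forms for 30 min at room temperature (L3MBTL1 50 nM, biotinylated H3K9me1 peptide 75 nM). Next, compounds are pin-transferred and incubated 30 min. Finally, AlphaScreen beads are added and read after 30 min.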
* hit, by the source's call; ? = inconclusive; . = no result given; [ ] = remark or other dose. Compounds with a hit are over-represented: about 5.7% of the library has one in this group of screens. Unless noted, calls follow the shape of the dose curve; as a rule, active = well fitted inhibition curve with a large enough effect; inconclusive = small, poorly fitted or top-dose-only effect; inactive = no such curve, though single readings can be large or run the other way.

SMILES	HP1b chromo inh	JMJD2A Tudor	BAZ2B block	PI5P4Ka inh	KDM4E inh	L3MBTL1 block
C[C@H]1CN=C(Nc2ccccc2)N1CC1CCCCC1	44.5%	-17.9%	0.5%	1.8	.	1.0%
CCOCCCNC(=O)c1cnc2sc(N3CCCCC3)nn2c1=O	-4.1%	-7.1%	-1.4%	.	.	.
CCOC(=O)C1(Cc2ccc(OC)cc2)CCN(C(=O)CN2CCCCC2=O)CC1	8.4%	-1.4%	5.5%	-7.2	-2.0%	4.7%
CCC(C(=O)NC1CCCCC1)n1nc(C)c2sc3ccccc3c2c1=O (configuration not stated)	18.8%	-12.3%	1.3%	.	.	.
CCCC[n+]1ccn(-c2nc3ccccc3nc2[N-]S(=O)(=O)c2ccc(Cl)cc2)c1	15.6%	?	?	0.0	?	.
COc1ccc(Nc2nc(NCCN3CCOCC3)nc(Nc3ccc(OC)cc3)n2)cc1	-8.8%	?	44.7µM*	2.1	.	.
O=C(O)CC(CP(=O)(c1ccccc1)c1ccccc1)C(=O)O (configuration not stated)	5.9%	-24.5%	-2.6%	.	2.4%	9.1%
COc1ccc(-c2ccccc2C2C3C=CCCC3(C)C(=O)N2Cc2ccccc2)cc1 (configuration not stated)	26.9%	-19.3%	.	.	.	.
CCOC(=O)c1cc(-c2ccc(C)cc2)n(CC(=O)Nc2ccc(OC)c(Cl)c2)c1C	25.7%	-7.3%	-1.0%	.	.	.
COc1ccc(CNc2oc(-c3ccccc3)nc2C#N)cc1	-17.4%	?	44.7µM*	2.4	?	-13.2%
Cc1[nH]c2ccc(C(=O)N3CCN(c4ccccc4F)CC3)cc2c1C	?	89.1µM*	?	.	.	.
COCC(=O)Nc1ccc(S(=O)(=O)Nc2ncccn2)cc1	.	.	-2.7%	.	-0.5%	.
O=C(CSc1cccc[n+]1[O-])Nc1ccccc1C(F)(F)F	28.2%[57 µM]	3.4%	.	-2.6	.	8.6%
Cc1ccc(OCCN2CCCC2)cc1	?	17.8µM*	-38.7%	5.1	.	.
O=C(N/N=C/c1ccccn1)c1cccs1	31.5%	?	31.6µM*	-0.3	11.9%	-35.1%
COc1ccccc1N1CCN(C(=O)C(C)CS(=O)(=O)c2ccc3c(c2)NC(=O)CS3)CC1 (configuration not stated)	38.1%	21.0%	56.2µM*	-11.4	.	.
CC(C)c1ccc(NC(=O)c2cnn3c(C(F)F)cc(-c4ccccc4)nc23)cc1	-12.6%	-16.5%	-32.4%	.	.	.
Clc1cccc(CN2CCc3c([nH]c4ccccc34)C2)c1	?	20µM*	50.1µM*	12.2	.	-37.3%
COc1cccc(NC(=S)/C(=C(\[O-])c2cc(C)n(-c3ccccc3F)c2C)[n+]2ccc(N(C)C)cc2)c1	-18.0%	25.1µM*	39.8µM*	-17.2	-3.6%	.
O=C(O)c1ccc(/C=C2\SC(=S)N(Nc3ccccc3)C2=O)cc1	-5.1%	-23.2%	?	?	-4.5%	-17.8%
COc1ccc(-c2nc(C#N)c(NCCCN3CCOCC3)o2)cc1	7.3%	-20.7%	-33.1%	5.4	5.01µM*	-10.0%
CC1Sc2ccc(S(=O)(=O)CCC(=O)N3CCc4ccccc43)cc2NC1=O (configuration not stated)	-4.2%	25.1µM*	-22.0%	0.2	.	.
CCN(CC)c1ccc(NC(=O)COCc2cc(-c3ccc4c(c3)OCO4)on2)c(C)c1	?	20µM*	22.4µM*	.	.	.
CC(C)N1CCN(C(=O)c2cccc(Cl)c2)CC1	?	14.1µM*	?	-0.7	.	11.9%
COCCCN1C(=O)/C(=C\c2cccs2)C(C(=O)OC)=C1C	-3.1%	-34.5%	?	1.5	2.4%	.
SMILES	HP1b chromo inh	JMJD2A Tudor	BAZ2B block	PI5P4Ka inh	KDM4E inh	L3MBTL1 block
COc1ccc(Cl)cc1NCCC(O)c1ccc(F)cc1 (configuration not stated)	-0.7%	?	?	25.8	.	.
COc1cc(C(=O)NC(=S)N(CCc2ccccc2)CCc2ccccc2)cc(OC)c1OC	1.9%	-23.6%	8.91µM*	23.0	1.4%	?
O=C(CNCc1ccccn1)Nc1ccc([N+](=O)[O-])cc1C(=O)Nc1ccccc1F	12.6%	44.7µM*	17.8µM*	-10.0	.	.
COC(=O)N/N=C\c1cccc(OC(=O)c2cccs2)c1	34.8%	-12.6%	-12.0%	1.2	5.7%	.
COc1ccc(CCN(C)CC(O)COc2ccc(C(C)=O)cc2OC)cc1OC (configuration not stated)	79.4µM*	28.2µM*	-30.3%	0.8	.	.
Cc1ccc(C)c(N2N=C(C(=O)Nc3ccccc3N3CCCC3)CCC2=O)c1	50.1µM*	44.7µM*	35.5µM*	8.2	.	.
CN(C)c1ccc(Nc2ncnc3c2c(-c2ccccc2)cn3-c2cccc(Cl)c2)cc1	?	12.6µM*	4.47µM*	.	.	.
Cc1cc(C)c(NC(=O)CSc2nnc(-c3ccccn3)n2N)c(Cl)c1	-1.3%	44.7µM*	14.1µM*	0.2	5.7%	28.2µM*
Clc1ccc(-c2cnc3cccnn23)cc1	.	.	.	1.1	.	.
Cc1cccc(OCC(=O)Nc2ccc(C(=O)Nc3ccccc3C(=O)O)cc2)c1	.	.	.	-52.4*	.	.
COCCNC(=O)COc1ccc(OCCNC[C@@H](O)COc2ccccc2)cc1	.	.	.	.	-12.7%	.
COc1ccc(/C=N/n2c(C3CCCCC3)n[nH]c2=S)c(OC)c1	-8.0%	39.8µM*	?	0.4	.	.
O=C(CN1C(=O)COc2ccc(S(=O)(=O)N3CCCCCC3)cc21)N1CCN(c2ccc(F)cc2)CC1	12.8%	-28.8%	-27.8%	.	.	.
O=C(NCc1ccco1)Nc1cccc(-c2ccccc2)c1	7.4%	-24.1%	.	-2.1	.	.
CC1CCCN(c2nc(NCc3ccco3)nc(N)c2[N+](=O)[O-])C1 (configuration not stated)	?	?	50.1µM*	11.7	-4.4%	-1.8%
COc1ccc(-n2c(=O)c3sc4ccccc4c3n(CC(=O)NC3CCCCC3)c2=O)cc1	35.6%	-4.3%	0.6%	.	.	.
CCOC(=O)c1ccc(NC(=O)CCn2c(=O)c3cccn3c3cccnc32)cc1	42.5%	-1.8%	-14.0%	.	.	.
O=[N+]([O-])c1ccc(Sc2ccc(Cl)c(Cl)c2)nc1	-22.8%	?	22.4µM*	.	2.6%	-4.2%
Cc1cccc(NC(=O)CSc2nc(-c3ccccc3)cc(=O)[nH]2)c1C	23.4%	-4.5%	1.3%	.	.	.
O=C(Nc1cc(S(=O)(=O)N2CCOCC2)ccc1N1CCCCC1)c1cc(-c2ccccn2)nc2ccccc12	?	79.4µM*	-31.3%	?	?	-1.2%

Screening data from PubChem BioAssay.
